Values joined by “and” are separate entries in the source; they are usually repeats but may differ in a detail not shown here. Equal entries are not always repeated. Screen size: about 5,500 compounds; about 2,000 (36%) were called active. Not shown: some 18% with an inconclusive outcome. Cut-off read from the data, not from the text of the source: active = normalized growth mostly below about 0.91 (no sharp cut-off); inconclusive = no clear call, values can overlap the other calls; inactive = mostly above about 0.92. Some of the results follow.
Assay: chemical genetic growth profiling, strain panel (AID 1159580);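 note: tested at 20 µM; growth read once vehicle control cultures reached saturation at 30 °C; 1 = growth at the plate median or of vehicle wells; lower values mean less growth of the strain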
Conditions: growth OD

Measured: normalized growth

O=C(O)c1cc(=O)c2ccc(Cl)cc2[nH]1
inactive: S. cerevisiae deletion strains, locus YJR043C, strain POL32, active compounds read low 1.03 | S. cerevisiae deletion strains, locus YJR075W, strain HOC1, active compounds read low 1.02 and 1 | S. cerevisiae deletion strains, locus YKL009W, strain mrt4, active compounds read low 0.99 | S. cerevisiae deletion strains, locus YKL068W, active compounds read low 0.995 | S. cerevisiae deletion strains, locus YKL085W, strain MDH1 (second series), active compounds read low 0.982 | S. cerevisiae deletion strains, locus YKL085W, strain MDH1, active compounds read low 0.982 | S. cerevisiae deletion strains, locus YKL160W, strain elf1, active compounds read low 1.05 | S. cerevisiae deletion strains, locus YKL190W, strain CNB1, active compounds read low 1.01 | S. cerevisiae deletion strains, locus YKR001C, strain vps1, active compounds read low 0.998 | S. cerevisiae deletion strains, locus YKR026C, strain gcn3, active compounds read low 1.01 | S. cerevisiae deletion strains, locus YKR091W, strain srl3, active compounds read low 1.01 | S. cerevisiae deletion strains, locus YLL001W, strain dnm1, active compounds read low 1.02 | S. cerevisiae deletion strains, locus YLL026W, active compounds read low 1.02 | S. cerevisiae deletion strains, locus YLL041C, strain sdh2, active compounds read low 1.03 | S. cerevisiae deletion strains, locus YLR027C, strain aat2, active compounds read low 1.03 | S. cerevisiae deletion strains, locus YLR039C, strain RIC1, active compounds read low 1.02 | S. cerevisiae deletion strains, locus YLR058C, strain SHM2, active compounds read low 1.02 | S. cerevisiae deletion strains, locus YLR102C, strain apc9, active compounds read low 0.986 | S. cerevisiae deletion strains, locus YLR221C, strain rsa3, active compounds read low 0.988 | S. cerevisiae deletion strains, locus YLR258W, strain gsy2, active compounds read low 1.03 | S. cerevisiae deletion strains, locus YLR262C, strain YPT6 (second series), active compounds read low 1 | S. cerevisiae deletion strains, locus YLR262C, strain YPT6, active compounds read low 1.05 | S. cerevisiae deletion strains, locus YLR268W, strain sec22, active compounds read low 0.986 | S. cerevisiae deletion strains, locus YLR320W, strain mms22, active compounds read low 1.01 | S. cerevisiae deletion strains, locus YLR330W, strain CHS5, active compounds read low 1.01 | S. cerevisiae deletion strains, locus YLR342W, strain FKS1 (second series), active compounds read low 0.957 | S. cerevisiae deletion strains, locus YLR342W, strain FKS1, active compounds read low 1.02 | S. cerevisiae deletion strains, locus YLR357W, strain rsc2, active compounds read low 1.02 | S. cerevisiae deletion strains, locus YLR370C, strain arc18, active compounds read low 1.02 | S. cerevisiae deletion strains, locus YLR371W, strain rom2, active compounds read low 0.984 | S. cerevisiae deletion strains, locus YLR384C, strain iki3, active compounds read low 1.01 | S. cerevisiae deletion strains, locus YLR418C, strain cdc73, active compounds read low 0.974 | S. cerevisiae deletion strains, locus YML016C, strain PPZ1, active compounds read low 1.02 | S. cerevisiae deletion strains, locus YML032C, strain rad52, active compounds read low 0.996 | S. cerevisiae deletion strains, locus YML120C, strain ndi1, active compounds read low 1.01 | S. cerevisiae deletion strains, locus YML124C, strain tub3, active compounds read low 0.998 | S. cerevisiae deletion strains, locus YMR058W, strain fet3, active compounds read low 1.01 | S. cerevisiae deletion strains, locus YMR078C, strain ctf18, active compounds read low 0.987 | S. cerevisiae deletion strains, locus YMR125W, strain sto1, active compounds read low 1.01 | S. cerevisiae deletion strains, locus YMR129W, active compounds read low 1.01 | S. cerevisiae deletion strains, locus YMR205C, strain PFK2, active compounds read low 1.03 | S. cerevisiae deletion strains, locus YMR223W, strain ubp8, active compounds read low 0.968 | S. cerevisiae deletion strains, locus YMR231W, strain pep5, active compounds read low 1.01 | S. cerevisiae deletion strains, locus YMR263W, strain SAP30, active compounds read low 1.03 | S. cerevisiae deletion strains, locus YMR307W, strain GAS1, active compounds read low 0.978 | S. cerevisiae deletion strains, locus YNL067W, strain RPL9B, active compounds read low 1.03 | S. cerevisiae deletion strains, locus YNL071W, strain lat1, active compounds read low 1.01 | S. cerevisiae deletion strains, locus YNL128W, strain TEP1, active compounds read low 1.03 | S. cerevisiae deletion strains, locus YNL153C, strain GIM3, active compounds read low 1.04 | S. cerevisiae deletion strains, locus YNL175C, strain NOP13, active compounds read low 1.01 | S. cerevisiae deletion strains, locus YNL197C, strain WHI3, active compounds read low 1.02 | S. cerevisiae deletion strains, locus YNL209W, strain ssb2, active compounds read low 1.01 | S. cerevisiae deletion strains, locus YNL224C, strain SQS1, active compounds read low 1 | S. cerevisiae deletion strains, locus YNL233W, strain BNI4, active compounds read low 1.03 | S. cerevisiae deletion strains, locus YNL248C, strain rpa49, active compounds read low 1.08 | S. cerevisiae deletion strains, locus YNL250W, strain rad50, active compounds read low 0.982 | S. cerevisiae deletion strains, locus YNL271C, strain bni1, active compounds read low 0.992 | S. cerevisiae deletion strains, locus YNL298W, strain CLA4, active compounds read low 0.999 | S. cerevisiae deletion strains, locus YNL307C, strain MCK1, active compounds read low 0.988 | S. cerevisiae deletion strains, locus YNL322C, strain KRE1 (second series), active compounds read low 1.06 | S. cerevisiae deletion strains, locus YNL322C, strain KRE1, active compounds read low 1.01 and 1.02 | S. cerevisiae deletion strains, locus YNR049C, strain mso1, active compounds read low 1 | S. cerevisiae deletion strains, locus YNR052C, strain pop2, active compounds read low 0.99 | S. cerevisiae deletion strains, locus YOL006C, strain TOP1, active compounds read low 1.11 | S. cerevisiae deletion strains, locus YOL012C, strain htz1 1.2 | S. cerevisiae deletion strains, locus YOL147C, strain pex11, active compounds read low 0.994 | S. cerevisiae deletion strains, locus YOR001W, strain rrp6, active compounds read low 0.96 | S. cerevisiae deletion strains, locus YOR061W, strain CKA2, active compounds read low 1.01 | S. cerevisiae deletion strains, locus YOR069W, strain VPS5, active compounds read low 1.01 | S. cerevisiae deletion strains, locus YOR070C, strain gyp1, active compounds read low 1.01 | S. cerevisiae deletion strains, locus YOR080W, strain dia2, active compounds read low 1 | S. cerevisiae deletion strains, locus YOR083W, strain WHI5 (second series), active compounds read low 0.989 | S. cerevisiae deletion strains, locus YOR083W, strain WHI5, active compounds read low 1.05 | S. cerevisiae deletion strains, locus YOR106W, strain vam3, active compounds read low 1.05 | S. cerevisiae deletion strains, locus YOR136W, strain idh2, active compounds read low 0.987 | S. cerevisiae deletion strains, locus YOR144C, strain elg1, active compounds read low 0.984 | S. cerevisiae deletion strains, locus YOR184W, strain ser1, active compounds read low 0.985 | S. cerevisiae deletion strains, locus YOR265W, strain rbl2, active compounds read low 1 | S. cerevisiae deletion strains, locus YOR270C, strain vph1, active compounds read low 1.04 | S. cerevisiae deletion strains, locus YOR290C, strain snf2, active compounds read low 1.06 | S. cerevisiae deletion strains, locus YOR316C, strain cot1, active compounds read low 0.994 | S. cerevisiae deletion strains, locus YPL051W, strain arl3, active compounds read low 1.01 | S. cerevisiae deletion strains, locus YPL055C, strain LGE1, active compounds read low 1.07 | S. cerevisiae deletion strains, locus YPL078C, strain atp4, active compounds read low 1.06 | S. cerevisiae deletion strains, locus YPL106C, strain sse1, active compounds read low 1.06 | S. cerevisiae deletion strains, locus YPL240C, strain hsp82, active compounds read low 1.02 | S. cerevisiae deletion strains, locus YPL241C, strain CIN2, active compounds read low 1.01 | S. cerevisiae deletion strains, locus YPR119W, strain clb2, active compounds read low 0.989 | S. cerevisiae deletion strains, locus YPR141C, strain kar3, active compounds read low 0.99 | S. cerevisiae deletion strains, locus YPR163C, strain tif3, active compounds read low 0.986 | S. cerevisiae deletion strains, locus YPR167C, strain met16, active compounds read low 0.989 | S. cerevisiae deletion strains, strain wtn01, active compounds read low 0.98 | S. cerevisiae strains, strain wild type, active compounds read low 1.02

— PubChem BioAssay AID1159580 (chemical genetic matrix, 2015)
